Test results from PubChem BioAssay (NCI).
The panel holds about 83,000 compounds, 20% with a hit somewhere; the sample as a whole holds those more often.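 Treatment: one concentration, 48 hours, 96-well format. Scoring: percent growth, with anything below 10 considered active.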 A number with no mark means an inactive call. The source made the active and inactive calls.

tested on: OVCAR-5 ovarian; assay: NCI-60 one-dose screen, 48 h (100 = growth as untreated, 0 = no growth, -100 = all killed); details: 10 µM unless noted

| SMILES | growth |
| --- | --- |
| O=S(=O)(NCCCNc1nccc(-c2c(-c3ccc(F)c(O)c3)nc3sccn23)n1)c1ccc(Cl)cc1 | 129% |
| Nc1ccc(S(=O)(=O)c2ccc(Cl)cc2)cc1 | 90.1% |
| O=C1OC(c2ccccc2)=N/C1=C\c1ccc([N+](=O)[O-])cc1 | 92.8% |
| CC(Br)C(Br)c1cc2c(cc1Br)OCO2 (stereo unspecified) | 98.6% |
| COc1ncc(-c2ccc3ncnc(Nc4cccc(Cl)c4)c3c2)cc1NS(=O)(=O)CCN1CCOCC1 | 6.39% (active) |
| CCCCC[C@@H]1Cc2cc(O)c(C(=O)O)c3c2[C@H](C[C@@]2(CCCO2)O3)O1 | 104% |
| CC(C)C[C@H](NC(=O)[C@@H](Cc1ccccc1)n1ccc(Nc2ccccc2)cc1=O)B(O)O | 16% |
| N#CC1=C(N)n2nc(-c3ccncc3)nc2NC1c1cccc2ccccc12 (stereo unspecified) | 100% |
| O=c1cc(C2NCCc3c2[nH]c2ccccc32)c2c(ccc3ccccc32)o1 (stereo unspecified) | 78.3% |
| CC(C)CCC[C@@H](C)[C@H]1CC[C@H]2[C@@H]3CC[C@H]4C/C(=N/O)CC[C@]4(C)[C@H]3CC[C@]12C | 112% |
| COc1ccc(/C=C/C(=O)c2cccc(B(O)O)c2)cc1O | 88.4% |
| O=c1oc2c([nH]c3ccc4ccccc4c32)c2ccccc12 | 112% |
| O=C(NCCc1c[nH]c2ccccc12)C1Cc2ccccc2CN1C(=O)c1ccco1 (stereo unspecified) | 125% |
| CC/C=C\C[C@H]1C/C=C2/C(=O)C(Cl)=C[C@@H]2C/C=C\CCCC(=O)O1 | -25% (active) |
| C/C(=N\NC(=O)CC#N)c1cc2cc(Cl)ccc2o1 | 105% |
| O=C(Nc1ccc(F)cc1)c1cc([N+](=O)[O-])ccc1O | 86.1% |
| CCN(CC)CCSc1c2ccc(Cl)cc2nc2ccc(OC)cc12 | 103% |
| O=[N+]([O-])c1ccc(S(=O)(=O)N2CCN(c3ccnc4cc(Cl)ccc34)CC2)c([N+](=O)[O-])c1 | 106% |
| O=[N+]([O-])c1c(S(=O)(=O)O)cc2cc(S(=O)(=O)O)ccc2c1[N+](=O)[O-] | 97.2% |

| SMILES | growth |
| --- | --- |
| Clc1nc(Cl)c2ncn(C/C=C/Cn3cnc4c(Cl)nc(Cl)nc43)c2n1 | 112% |
| CC(C)C[C@H](NC(=O)Cn1ccc(NCc2ccccc2)cc1=O)B(O)O | 38.9% |
| N#Cc1ccc(NC(=O)c2ccc3cccnc3c2O)cc1 | 60.6% |
| CCCCCCc1nc2c(c(C)nn2-c2ccccc2)c2c1CCCCC2 | 114% |
| Nc1nc(N)c2nc(CNc3ccc(C(=O)CC(CCC(=O)O)C(=O)O)cc3)cnc2n1 (stereo unspecified) | 53.1% |
| Nc1nc(Cl)c2c(ncn2Cc2ccc(CCl)cc2)n1 | 109% |
| CCOc1ccc(/C=C/C=N/NC(N)=S)cc1 | 90.9% |
| COc1cc(/C=C/C(=O)c2ccccc2O)ccc1OCCCOc1cc2c(cc1OC)C(=O)N1CCC[C@H]1C=N2 | 0.483% (active) |
| CC(CCc1ccccc1)NC(=O)c1n[nH]c(=O)c2ccccc12 (stereo unspecified) | 118% |
| COc1cc(-c2nc(-c3nc4ccccc4[nH]3)cc3c2[nH]c2ccccc23)cc(OC)c1OC | 88.8% |
| O=C(/C=C/CN1CCOCC1)Nc1cc2c(Nc3ccc(F)c(Cl)c3F)ncnc2cc1OCCOC(F)F | 49.6% |
| COc1cc(NS(C)(=O)=O)ccc1Nc1c2ccc([N+](=O)[O-])cc2nc2c(C)cccc12 | 36.8% |
| O=S(=O)(NCCCNc1cc(-c2cn(-c3ccccc3)nc2-c2cccc(O)c2)ccn1)c1cccc2ccccc12 | 59.7% |
| O=c1[nH]c(-c2cn(-c3ccc(Cl)cc3)nn2)nc2ccccc12 | 102% |
| CCN(C(=O)c1cc2ccccc2[nH]1)[C@H]1CCC[C@@H](NCc2ccc(OC)cc2)C1 | 85.5% |
| COc1ccc(/C=C/C(=O)c2ccc(B(O)O)cc2)cc1O | 88.2% |
| Clc1ccc2c(c1)NC1(CCSc3ccccc31)n1nccc1-2 (stereo unspecified) | 92.6% |
| O=C1NC(Cc2c[nH]c3ccccc23)C(=O)N1Cc1ccc(Cl)cc1 (stereo unspecified) | 108% |
| CCCCCCCCCCC/C=C\C[C@H](O)C/C=C1/C(=O)C=C[C@@H]1C/C=C\CCCC(=O)OC | 21.9% |

tested on: OVCAR-4 ovarian; assay: as above; details: 10 µM unless noted

| SMILES | growth |
| --- | --- |
| O=S(=O)(NCCCNc1nccc(-c2c(-c3ccc(F)c(O)c3)nc3sccn23)n1)c1ccc(Cl)cc1 | 99.1% |
| Nc1ccc(S(=O)(=O)c2ccc(Cl)cc2)cc1 | 110% |
| O=C1OC(c2ccccc2)=N/C1=C\c1ccc([N+](=O)[O-])cc1 | 114% |
| CC(Br)C(Br)c1cc2c(cc1Br)OCO2 (stereo unspecified) | 105% |
| COc1ncc(-c2ccc3ncnc(Nc4cccc(Cl)c4)c3c2)cc1NS(=O)(=O)CCN1CCOCC1 | 33.1% |
| CCCCC[C@@H]1Cc2cc(O)c(C(=O)O)c3c2[C@H](C[C@@]2(CCCO2)O3)O1 | 94.2% |
| CC(C)C[C@H](NC(=O)[C@@H](Cc1ccccc1)n1ccc(Nc2ccccc2)cc1=O)B(O)O | 33.9% |
| N#CC1=C(N)n2nc(-c3ccncc3)nc2NC1c1cccc2ccccc12 (stereo unspecified) | 80.4% |
| O=c1cc(C2NCCc3c2[nH]c2ccccc32)c2c(ccc3ccccc32)o1 (stereo unspecified) | 62.3% |
| CC(C)CCC[C@@H](C)[C@H]1CC[C@H]2[C@@H]3CC[C@H]4C/C(=N/O)CC[C@]4(C)[C@H]3CC[C@]12C | 119% |
| COc1ccc(/C=C/C(=O)c2cccc(B(O)O)c2)cc1O | 73.9% |
| O=c1oc2c([nH]c3ccc4ccccc4c32)c2ccccc12 | 109% |
| O=C(NCCc1c[nH]c2ccccc12)C1Cc2ccccc2CN1C(=O)c1ccco1 (stereo unspecified) | 96.9% |
| CC/C=C\C[C@H]1C/C=C2/C(=O)C(Cl)=C[C@@H]2C/C=C\CCCC(=O)O1 | -37.8% (active) |
| C/C(=N\NC(=O)CC#N)c1cc2cc(Cl)ccc2o1 | 91.5% |
| O=C(Nc1ccc(F)cc1)c1cc([N+](=O)[O-])ccc1O | 70.5% |
| CCN(CC)CCSc1c2ccc(Cl)cc2nc2ccc(OC)cc12 | 81% |
| O=[N+]([O-])c1ccc(S(=O)(=O)N2CCN(c3ccnc4cc(Cl)ccc34)CC2)c([N+](=O)[O-])c1 | 95.3% |
| O=[N+]([O-])c1c(S(=O)(=O)O)cc2cc(S(=O)(=O)O)ccc2c1[N+](=O)[O-] | 114% |

| SMILES | growth |
| --- | --- |
| Clc1nc(Cl)c2ncn(C/C=C/Cn3cnc4c(Cl)nc(Cl)nc43)c2n1 | 94.6% |
| CC(C)C[C@H](NC(=O)Cn1ccc(NCc2ccccc2)cc1=O)B(O)O | 48.2% |
| N#Cc1ccc(NC(=O)c2ccc3cccnc3c2O)cc1 | 16.5% |
| CCCCCCc1nc2c(c(C)nn2-c2ccccc2)c2c1CCCCC2 | 115% |
| Nc1nc(N)c2nc(CNc3ccc(C(=O)CC(CCC(=O)O)C(=O)O)cc3)cnc2n1 (stereo unspecified) | 79.9% |
| Nc1nc(Cl)c2c(ncn2Cc2ccc(CCl)cc2)n1 | 96.1% |
| CCOc1ccc(/C=C/C=N/NC(N)=S)cc1 | 73.2% |
| COc1cc(/C=C/C(=O)c2ccccc2O)ccc1OCCCOc1cc2c(cc1OC)C(=O)N1CCC[C@H]1C=N2 | -2.17% (active) |
| CC(CCc1ccccc1)NC(=O)c1n[nH]c(=O)c2ccccc12 (stereo unspecified) | 102% |
| COc1cc(-c2nc(-c3nc4ccccc4[nH]3)cc3c2[nH]c2ccccc23)cc(OC)c1OC | 59.5% |
| O=C(/C=C/CN1CCOCC1)Nc1cc2c(Nc3ccc(F)c(Cl)c3F)ncnc2cc1OCCOC(F)F | 54.7% |
| COc1cc(NS(C)(=O)=O)ccc1Nc1c2ccc([N+](=O)[O-])cc2nc2c(C)cccc12 | 49.1% |
| O=S(=O)(NCCCNc1cc(-c2cn(-c3ccccc3)nc2-c2cccc(O)c2)ccn1)c1cccc2ccccc12 | 45.2% |
| O=c1[nH]c(-c2cn(-c3ccc(Cl)cc3)nn2)nc2ccccc12 | 36% |
| CCN(C(=O)c1cc2ccccc2[nH]1)[C@H]1CCC[C@@H](NCc2ccc(OC)cc2)C1 | 83.3% |
| COc1ccc(/C=C/C(=O)c2ccc(B(O)O)cc2)cc1O | 114% |
| Clc1ccc2c(c1)NC1(CCSc3ccccc31)n1nccc1-2 (stereo unspecified) | 103% |
| O=C1NC(Cc2c[nH]c3ccccc23)C(=O)N1Cc1ccc(Cl)cc1 (stereo unspecified) | 96.9% |
| CCCCCCCCCCC/C=C\C[C@H](O)C/C=C1/C(=O)C=C[C@@H]1C/C=C\CCCC(=O)OC | -1.25% (active) |
